# Bioassay records deposited in PubChem by National Center for Advancing Translational Sciences (NCATS).
# TRHR agonist – activates the human TRH receptor. AID 493084. actives 0.18% (n = 360,000). TRHR cells, calcium flux fluo-8, FDSS agonist mode. P34981. activation, % at 2 µM; also: 0% is about no effect
# Target sequence (P34981 whole entry, looked up): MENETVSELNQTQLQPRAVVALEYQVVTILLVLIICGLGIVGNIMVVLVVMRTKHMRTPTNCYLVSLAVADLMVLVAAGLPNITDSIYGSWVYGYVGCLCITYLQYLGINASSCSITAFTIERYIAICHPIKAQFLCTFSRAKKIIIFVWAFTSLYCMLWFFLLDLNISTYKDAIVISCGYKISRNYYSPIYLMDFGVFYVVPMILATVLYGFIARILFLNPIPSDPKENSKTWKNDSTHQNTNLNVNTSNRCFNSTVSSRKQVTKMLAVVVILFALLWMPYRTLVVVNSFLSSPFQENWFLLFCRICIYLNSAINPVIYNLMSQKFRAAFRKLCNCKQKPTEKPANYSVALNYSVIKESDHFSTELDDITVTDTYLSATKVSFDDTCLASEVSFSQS
#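 Fluo-8-loaded TRHR cells; 10 s baseline, compound added, kinetic Ca2+ fluorescence read 1/s, agonist mode.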
# TRHR enhancer – allosterically enhances the human TRH receptor | actives 0.66% (n = 360,000) | TRHR cells, fluo-8 calcium fluorescence, EC20 TRH enhancement | enhancement, % at 2 µM | P34981; in the data active = enhancement above about 30%; also: 0% is about no effect
#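 Enhancer read-out: after compound pinning and an initial kinetic agonist-mode read, an EC20 of TRH (10 nM final) was injected and fluo-8 calcium signal (Ex 480/Em 530) followed at 1 s/cycle for 100 cycles in TRHR-expressing cells.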
# D1 ag – agonists of human D1 dopamine receptor; P21728; HEK293 T-REx D1 cells, calcium flux, agonist mode; activation, % at 2 µM; actives 1% (n = 360,000); AID 504660; also: 0% is about no effect
#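 Tetracycline-induced HEK293 TREx D1 cells, force-coupled to calcium signalling, were dye-loaded with a no-wash calcium kit. Compound was pin-added after a 10 s baseline. Fluorescence was read kinetically at 1 cycle/s for 180 s, with calcium rises flagged as agonism.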
# D1 antag – antagonists of human D1 dopamine receptor; activity change, negative = inhibition, % at 10 µM; HEK293 TREx D1 cells, calcium flux, dopamine EC80; active compounds read low; actives 3.2% (n = 360,000); in the data active = activity change below about -30%; also: % is scaled to controls: 0 for no effect and ±100 for the full control effect
#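 Cells carrying a force-coupled, tetracycline-inducible human D1 receptor report calcium flux. Each well gets a 10 s baseline, compound with 180 s monitoring, then an EC80 dopamine stimulus with a second 180 s kinetic read.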
# GRP78 ERSR act – induces the endoplasmic reticulum stress response in human glioma cells. Potency, µM, inactives show top-dose activation, actives largely listed as activators. actives 0.02% (n = 420,000). U87-MG GRP78 promoter luciferase reporter, 16 h; active = well fitted activation curve with a large enough effect; also: potency is read from the fitted curve at half-maximal effect; series mostly up to about 76 µM; % of control where 0% means no effect; nearly all actives have a fitted effect of over 35% in size
#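 ERSR induction read as luciferase luminescence (Bright-Glo, 10 min at room temperature) in stably transfected human U87-MG glioma cells exposed to compounds for 16 h, using GRP78 as sensor.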
# D1 potentiator – potentiators of human D1 dopamine receptor | actives 0.036% (n = 360,000) | HEK293 TREx D1 cells, calcium flux, dopamine EC20 potentiation | potentiation, % at 10 µM; in the data active = potentiation above about 30%; also: 0% is about no effect
# An asterisk follows results filed as active; / = not tested or not shown. This is a sample that favours compounds with a hit; in the whole collection about 4% have one here. Rule as the data show it, unless noted: active = activation above about 30%; inactive = the rest.
SMILES,TRHR agonist,TRHR enhancer,D1 ag,D1 antag,GRP78 ERSR act,D1 potentiator
CC(=Nc1cccc(C)c1)c1sc2ccccc2c1O,15,7,23,3,9%,-1
C/C(=N/NC(=O)c1ccccc1)C(=O)O,0,28,0,-31*,0%,-1
CCOC(=O)c1ccc(NC(=O)C(=O)NCc2ccccn2)cc1,-1,-5,0,-6,-5%,1
CC1CCN(CCCNC(=O)c2ccc3c(=O)n(CCc4ccccc4)c(=O)[nH]c3c2)CC1,-2,-3,3,-42*,-5%,-1
Cc1ccc(NC(=O)NC2CCN(S(=O)(=O)c3ccc(F)cc3)CC2)cc1,-1,1,3,-53*,-2%,-7
CCc1cc2cc3c(cc2nc1SCC(=O)Nc1c[nH]c(=O)[nH]c1=O)OCO3,1,-2,3,16,-5%,-5
CN1CCN(c2ncnc3c2c(-c2ccccc2)cn3-c2ccc(F)cc2)CC1,-1,1,2,-42*,-4%,-14
N=c1sccn1CC(=O)Nc1cc(S(=O)(=O)N2CCCCC2)ccc1Cl,0,4,4,-30,-5%,-3
CCn1c(=O)cc(SCC(=O)NCCCN2CCC(C)CC2)c2ccccc21,1,0,2,9,-4%,0
COc1ccc(CNc2nc3c(-c4ccc(C)cc4)nnn3c3ccccc23)cc1,0,44*,4,-34*,4%,1
COc1ccc(Nc2nc(N)c(C(=O)c3ccc(F)cc3)s2)cc1,2,10,3,11,-3%,0
COc1cc(C(C)=O)ccc1OCC(O)CN1CCN(c2c(C)cccc2C)CC1 (configuration not stated),0,-2,7,1,-1%,-3
CC(Cc1cccs1)NC(=S)Nc1ccc(Cl)cc1 (configuration not stated),0,-6,22,-60*,-3%,-9
CCOc1ccc(N/C(=C(/C(Cl)=C(Cl)Cl)[N+](=O)[O-])n2cncn2)cc1,2,5,2,13,/,0
Cc1ccc(S(=O)(=O)N(C)C)cc1NC(=O)CSc1nnc(C2CC2)n1C1CC1,0,7,1,-68*,-9%,4
Cc1ccc(NC(=O)c2sc3nc(-c4cccs4)ccc3c2N)cc1F,4,2,24,4,-3%,1
NCC(c1ccc(Cl)cc1Cl)c1c[nH]c2ccccc12 (configuration not stated),1,0,41*,-11,-1%,-3
O=C(O)c1ccc(-c2ccc(/C=N/Nc3ccc([N+](=O)[O-])cc3)o2)cc1,123*,36*,151*,5,3%,0
Cc1cccc(N(CC(=O)N/N=C/c2cc([N+](=O)[O-])ccc2Cl)S(C)(=O)=O)c1C,-1,-3,0,-45*,-5%,-1
CCOC(=O)Cn1nc(C)n(-c2ccc(Br)cc2)c1=O,0,4,2,-48*,-4%,14
COC(=O)[C@@H]1C[C@H]2CC[C@H](O)C[C@H]2N1Cc1ccc(C(C)(C)C)cc1,0,6,2,-34*,-3%,-8
CCN1C(=O)C(CC(=O)Nc2ccc(OC)cc2)N(CCc2ccc(OC)cc2)C1=S (configuration not stated),-1,-1,21,-33*,0%,-6
COc1cc(C(=O)O)ccc1OCC(=O)N1CCOCC1,-3,19,3,-12,-6%,0
O=S(=O)(NCCNS(=O)(=O)c1c(F)cccc1F)c1ccc2c(c1)OCCO2,0,2,-2,-24,-7%,0
CCN(CC)c1ccc2ccc(=O)oc2c1,0,0,1,-6,1%,-1
O=c1oc2c3c4c(cc2c(C(F)(F)F)c1CCN1CCOCC1)CCCN4CCC3,95*,4,178*,17,-4%,-1
